Screens as filed in PubChem.
Shown is part of a subset that was picked to be rich in hits.
AMA1 RON2 block: inhibitors of Plasmodium falciparum AMA1-RON2 interaction; 360,000 tested, 0.2% active; AID 720542; AlphaScreen AMA1-biotinylated RON2 peptide binding; Potency, µM (highest dose often 58.2 µM), inactives show top-dose activity change, negative = inhibition, usual class: inhibitors; active = well fitted inhibition curve with a large enough effect; inconclusive = small, poorly fitted or top-dose-only effect; inactive = no such curve, though single readings can be large or run the other way;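 note: potency is the fitted concentration of half-maximal effect; 0% = vehicle wells and -100% = peptide control; nearly all actives have a fitted effect of over 45% in size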
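AMA1 (3D7) with his tag at 25 nM final met compounds first, then biotinylated RON2 peptide at 25 nM; detection used donor plus acceptor beads, 10 µg/mL apiece, read by AlphaScreen after 30 min at room temperature.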
Lassa entry inh: Lassa virus entry inhibition | Lassa virus pseudotype entry inhibition, cell reporter | 300,000 tested, 1.2% active | Potency, µM (top dose mostly 37.9 µM), for the others: at the top dose activity change, negative = inhibition, actives largely listed as inhibitors; calls by dose curve; tested in HEK293 cells; note: potency is the fitted concentration of half-maximal effect; % is set by controls: 0 for no effect and ±100 for the full control effect; nearly all actives have a fitted effect of over 50% in size
CHX counter: counter-screen hit for Shiga toxin inhibitors, cycloheximide. cell reporter, cycloheximide protein synthesis inhibition counterscreen. max response, %. 300,000 tested, 12% active; in the data active = max response mostly above about 13%, no sharp cut-off; inactive = mostly below about 14%; note: read at 38.3 µM for the half of the compounds with a filed dose; 0% is about no effect
Marburg entry inh: inhibitors of Marburg virus binding or cell entry. Marburg virus pseudotyped entry inhibition, cell reporter. Potency, µM (titrated, usually from 37.8 µM), for inactives: at the top dose activity change, negative = inhibition, most hits filed as inhibitors. 300,000 tested, 1.8% active; calls by dose curve; tested in HEK293 cells; note: potency is the fitted concentration of half-maximal effect; % is set by controls: 0 for no effect and ±100 for the full control effect
Shiga inhibitor: inhibitors of Shiga toxin in Vero cells | AID 2315 | inhibition, % at 38.7 µM | Vero cells, Shiga toxin protein synthesis inhibition reporter | 290,000 tested, 9.2% active; in the data active = inhibition mostly above about 28%, no sharp cut-off; inactive = mostly below about 43%; note: 0% is about no effect
* hit, by the source's call; u = inconclusive; x = not tested or not shown; [ ] = dose if it differs, or a comment.

SMILES	AMA1 RON2 block	Lassa entry inh	CHX counter	Marburg entry inh	Shiga inhibitor
CCNc1c2c(oc(=O)c1N)CCCC2	x	x	x	5.2%	x
COc1cccc(C(=O)Nc2nc3c(s2)CCCC3)c1	x	14.7%[46.1 µM]	x	-7.5%[46.1 µM]	x
CC(C)OC(=O)/C(C#N)=C/c1ccc(-c2ccc(Cl)c(Cl)c2)o1	x	25.4%[46.1 µM]	x	x	x
COc1ccc(-c2n[nH]c(=S)n2-c2ccc3c(c2)OCCO3)cc1	56.9%	-0.9%	10.9	5.0%	15.9
COc1ccccc1C(=O)c1cc2ccc(O)cc2oc1=O	-0.6%	x	20.4	x	-11.3
CC(C)(C)c1ccc(C(=O)Oc2ccc3c(c2)OCC3=O)cc1	259.5%	-29.2%	53.9*	-1.5%	85.6*
O=C(Cn1cc(C(=O)C(=O)N2CCOCC2)c2ccccc21)Nc1cccc(C(F)(F)F)c1	-0.8%	x	x	x	x
O=C(Nc1ccc2c(c1)CCC2)c1ccc(F)c(S(=O)(=O)N2CCOCC2)c1	-11.2%	u	26.5*	u	35.7*
NC(=O)[C@H]1CC2(CC(c3cccc(NC(=O)COc4ccc(Cl)cc4)c3)=NO2)CN1C(=O)Cc1ccc([N+](=O)[O-])cc1 (stereo not given in full)	0.0%	x	-0.7	x	-4.0
O=C(Nc1ccon1)c1ccc(Cl)s1	-9.9%	2.5%	14.9*	-3.4%	14.9
Cc1nc(-c2cccc(NC(=O)C3CCCCC3)c2)cs1	7.0%	x	9.1	x	35.7*
CC1(C)C[C@@H]2C[C@@](C)(CN2C(=O)c2cc(COc3cccc(C(F)(F)F)c3)on2)C1	-7.4%	-30.0%	12.5	u	42.4*
O=C(c1ccc(CSc2nc3ccncc3[nH]2)cc1)N1CCN(c2cccc(Cl)c2)CC1	12.7%	25.9µM*	-4.4	u	11.7
O=C(COc1ccc(Br)cc1)N1CCc2ccccc2C1	-2.2%	8.1%[46.1 µM]	9.5	u	23.6
O=C(NCCc1ccc2c(c1)OCCO2)c1ccccn1	-2.7%	u	41.8*	-12.1%[46.1 µM]	77.8*
O=C(Nc1nc2ccccc2s1)c1ccc([N+](=O)[O-])o1	-4.1%	x	33.4*	x	48.0*
Cc1ccc(-c2cc(C(=O)N/N=C/c3c(C)nn(C)c3C)c3ccccc3n2)cc1C	-0.9%	u	19.0*	u	48.6
COc1ccc(CN(C)Cc2cc(=O)oc3cc(C)c(C(C)C)cc23)cc1OC	-9.3%	u	-0.7	u	-13.0
CC(=O)c1cn(CC(=O)NCc2ccco2)c2ccccc12	-18.0%	19.2%	27.5	-4.6%	129.6*
Cc1ccc(C2NC(=O)c3ccccc3N2)s1 (stereo not given)	14.5%	-21.0%	29.6*	0.4%	47.7*
Cc1cccc(NC(=O)Nc2ccccn2)c1C	-14.3%	x	10.8	x	47.3
CCc1cccc2c(C(=O)COC(=O)c3ccccc3)c[nH]c12	-6.9%	-4.4%	21.1*	5.2%	76.2*
CCOc1cc(/C=N/Nc2cccc(C(=O)O)c2)ccc1OCC(=O)N1CCCCC1	27.4%	-1.6%	69.8*	u	125.9*
O=C(Nc1ccc(-c2cnco2)cc1)c1ccc(Cl)cc1	-1.3%	x	9.7	x	13.8
Cc1cc(N2CCCCC2)nc2ccccc12	-2.4%	28.9%	11.3*	-28.9%[46.1 µM]	19.0
SMILES	AMA1 RON2 block	Lassa entry inh	CHX counter	Marburg entry inh	Shiga inhibitor
COc1ccc(C(OCC(O)CNC(C)c2ccccc2)c2ccc(OC)cc2)cc1 (stereo not given)	8.5%	u	-3.8	3.55µM*	7.0
Cc1nc2ccc(NC(=O)COc3cccc(F)c3)cc2s1	-8.8%	x	25.8*	x	30.5
CC(=O)c1sc2nc(-c3ccco3)ccc2c1N	-1.4%	23.9%[46.1 µM]	31.6*	u	75.8*
COc1cc(C(=O)NNc2nc3cc4c(cc3s2)OCO4)cc(OC)c1OC	83.1%	-1.9%	-2.3	u	-12.7
CC1=NN(C(=O)c2ccc(Br)cc2)C(O)(C(F)(F)OC(F)(F)F)C1 (stereo not given)	85.8%	1.5%	16.6*	-22.3%	29.1
Cc1ccc(N=Cc2ccc(N(C)C)cc2)cc1C	4.0%	x	10.3	-4.4%[46.1 µM]	23.3
Cc1ccc(-c2ccc(=O)n(CC(=O)Nc3ccc(F)c(Cl)c3)n2)cc1C	x	-11.8%[46.1 µM]	x	6.3%[46.1 µM]	x
Cc1ccc2nc(-c3sc4nc(C)ccc4c3N)[nH]c2c1	85.7%	u	32.9*	-6.9%	43.6*
CC(C)Oc1ccccc1C1Nc2ccccc2C(=O)N1c1ccc2c(c1)OCCO2 (stereo not given)	-4.6%	u	54.0*	u	71.1*
O=C(COC(=O)c1ccccn1)NCc1cccc(Cl)c1	20.2%	24.8%	x	-11.0%[46.1 µM]	x
O=C(Nc1ccc(-c2cnco2)cc1)c1ccccc1	-5.7%	18.8%[46.1 µM]	46.9*	12.9%[46.1 µM]	93.0*
Oc1ccc(-c2nnc(-c3ccc(O)cc3)nn2)cc1	1.5%	u	25.7*	u	25.4
CC(C)c1ccc(C(=O)Nc2cccnc2)cc1	-3.1%	u	36.5*	3.98µM*	x
CCc1cccc(NC(=O)C(CC(C)C)NS(=O)(=O)c2ccc3c(c2)oc(=O)n3C)c1 (stereo not given)	x	0.9%[46.1 µM]	x	-8.5%[46.1 µM]	x
Cc1ccc(C(=O)NCC(C)NC(=O)c2ccc(C)c(C)c2)cc1C (stereo not given)	-14.6%	-16.6%[46.1 µM]	x	-7.8%[46.1 µM]	x
O=C(CN1CCN(S(=O)(=O)c2ccccc2)CC1)NCCc1ccccc1	4.8%	u	-5.8	0.5%	-10.5
O=C(N/N=C/c1cc(Br)ccc1O)c1ccncc1	-76.7%	u	8.0	2.82µM*	-2.6
Cc1ccnc(Sc2ccc([N+](=O)[O-])cn2)n1	-2.9%	x	10.1*	x	25.1
Cc1c(Cl)cccc1NC(=O)CCC(=O)c1cccs1	0.0%	x	13.6	x	14.5
COc1ccc(Cl)cc1NC(=O)c1cc2c(s1)-c1ccccc1OC2	x	x	x	0.8%[46.1 µM]	x
COc1ccc(/C(N)=N/OC(=O)CSc2ccccc2)cc1OC	39.1%	10.7%	54.8*	24.3%[46.1 µM]	68.3
COc1ccc(C2C(=O)N(C3CCCCCC3)CC(=O)N2CCC2=CCCCC2)cc1 (stereo not given)	x	-2.9%[46.1 µM]	x	x	x
CCn1cc(/C=C(\NC(=O)c2ccccc2)C(=O)NCCCn2ccnc2)c2ccccc21	-16.8%	x	x	x	x
CCOc1ccc(NC(=O)c2cccnc2Cl)c([N+](=O)[O-])c1	-3.9%	1.9%	26.3	u	-4.7
O=C(Nc1nnc(C2CC2)s1)c1cc2c(s1)CCCCCC2	x	x	9.1	x	-3.5
SMILES	AMA1 RON2 block	Lassa entry inh	CHX counter	Marburg entry inh	Shiga inhibitor
COc1ccc(Cl)cc1NC(=O)c1cccc([N+](=O)[O-])c1O	5.1%	u	x	u	x
CCN(CC)c1ccc(NC(=O)c2ccco2)c(C)c1	11.5%	u	15.4*	14.3%	28.2
CCOc1ccc(CN(C)C(=O)c2ccc3ccccc3n2)cc1	-6.3%	-23.6%	-1.7	1.7%[46.1 µM]	14.1
COc1cccc(C(=O)Nc2nc(-c3ccccc3)c(-c3ccccc3)o2)c1	39.5%	u	10.2	u	13.3
Cc1csc(NC(=O)c2cccs2)n1	8.5%	u	54.5*	0.4%[46.1 µM]	100.4*
CCOc1ccc2cc(C(=O)NCc3ccccc3)c(=N)oc2c1	16.1%	-0.1%[46.1 µM]	7.1	15.2%[46.1 µM]	27.5
Oc1ccc(C=Nc2ccc3ncccc3c2)c(O)c1	x	x	55.8*	-2.8%	106.0*
O=C(Cc1ccc(F)cc1)Nc1ccc(Cl)cn1	2.0%	8.6%	25.7*	-12.7%	81.5
